The text below walks through data of PubChem BioAssay (NCI).

Among the test systems are SN12C renal; UO-31 renal; TK-10 renal; ACHN renal; CAKI-1 renal; A498 renal; MOLT-4 leukemia; SR leukemia; CCRF-CEM leukemia.
Common to all, as to assay: NCI-60 one-dose screen, 48 h (100 = growth as untreated, 0 = no growth, -100 = all killed)
Common to all, as to settings: 10 µM

The panel holds about 83,000 compounds, 20% with a hit somewhere; the sample as a whole holds those more often.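 Cells were grown in 96-well plates and exposed to the test compound at a single concentration for 48 hours; results are reported as percent growth, with values below 10 considered active.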 A number with no mark means an inactive call. Activity calls are given as the source filed them.

Consider `COc1ccc(-n2c(SCc3cc(OC)c(OC)c(OC)c3)nc3ccc(C)cc3c2=O)cc1`, for which the growth with SN12C renal is 82.2%; in the test with UO-31 renal it was 47.2%; in the test with TK-10 renal, 94.2%; in the test with ACHN renal it was 66.7%; with CAKI-1 renal it was 54.2%; with A498 renal, 38%. For the same molecule, the growth was 56% in the test on MOLT-4 leukemia and 23% in the test with SR leukemia.
On to `O=C1NC(=O)N(Cc2ccccc2)CC1Br` (stereo not drawn), for which the growth with SN12C renal was 56.3%; in the test on UO-31 renal it was 77.6%; with TK-10 renal, 86.3%; with ACHN renal, 70.5%; in the test on A498 renal, 129%; in the test on CCRF-CEM leukemia, 13%. Also, the values for the growth in the test with MOLT-4 leukemia and with SR leukemia were 57.7% and 19.7%, respectively.
Regarding `CC/C(C)=C(\C)C(=O)O`, the growth is 111% in the test on SN12C renal; 78.4% in the test with UO-31 renal; 105% in the test with TK-10 renal; 116% in the test on ACHN renal; 95.5% in the test with CAKI-1 renal; 110% with A498 renal. Moreover, the growth in the test on MOLT-4 leukemia was 101%; with SR leukemia, 107%.
Regarding `CCOC(=O)N1C/C(=C/c2ccc(F)cc2)C(=O)/C(=C/c2ccc(F)cc2)C1`, the growth is -43.8% (active) in the test on SN12C renal; -55.6% (active) with UO-31 renal; 2.65% (active) in the test with TK-10 renal; -16% (active) in the test on CAKI-1 renal; -1.18% (active) in the test on CCRF-CEM leukemia; 2.2% (active) with MOLT-4 leukemia. For the same molecule, the growth in the test with SR leukemia was -19.9% (active).
With `Cc1ccc(-c2n[nH]c(=O)c3noc(-c4ccc(C)cc4)c23)cc1`, the growth in the test on SN12C renal is 47%; with UO-31 renal, 20.3%; in the test on ACHN renal it was 33.9%; with CAKI-1 renal, 16.9%; with A498 renal it was 13.8%; in the test with CCRF-CEM leukemia it was 17.5%. The growth in the test on MOLT-4 leukemia was 44.2%; with SR leukemia, 10.2%.
Consider `O=C1/C(=C\c2ccc(F)cc2)CN(C(=O)c2ccc([N+](=O)[O-])cc2)C/C1=C\c1ccc(F)cc1`, for which the growth with SN12C renal is 46.9%; in the test on UO-31 renal it was 24.3%; in the test with TK-10 renal it was 87.3%; in the test with CAKI-1 renal, 39.4%; in the test on A498 renal, 52%; with CCRF-CEM leukemia, 7.75% (active). The growth in the test on MOLT-4 leukemia was 27.2%; with SR leukemia it was -19.3% (active).
`COc1cc(C(=O)/C=C/c2cc(-c3cc(OC)c(OC)c(OC)c3)n[nH]2)cc(OC)c1OC`: the growth in the test on SN12C renal was 2.09% (active); in the test with UO-31 renal, -77.2% (active); in the test on ACHN renal, -25.8% (active); in the test with CAKI-1 renal, 8.9% (active); in the test on A498 renal, 29.2%; in the test with CCRF-CEM leukemia, -23.8% (active). Moreover, the growth in the test with MOLT-4 leukemia is 7.64% (active); with SR leukemia, -7.98% (active).
As for `O=C(Nc1ccc(CO)cc1)c1ccccc1Nc1ccnc(C(F)(F)F)c1`, the growth with SN12C renal is 95.6%; with UO-31 renal it was 81.5%; with ACHN renal it was 103%; with CAKI-1 renal, 95.8%; in the test on A498 renal it was 95.7%; with CCRF-CEM leukemia, 89.7%. Further, the growth in the test on MOLT-4 leukemia was 98.4%; in the test with SR leukemia, 82.9%.
As to `COc1cc(-c2cc(-c3cc4c([nH]c5ccccc54)c(-c4cc(OC)c(OC)c(OC)c4)n3)cc(-c3ccccc3)n2)cc(OC)c1OC`, the growth in the test on SN12C renal is 54.6%; in the test on UO-31 renal, 36.9%; in the test on ACHN renal, 62.8%; in the test with CAKI-1 renal, 32.9%; in the test on A498 renal, 54.5%; with CCRF-CEM leukemia it was 37.9%. The growth in the test with MOLT-4 leukemia was 18.5%; with SR leukemia, 16.7%.
In the case of `COc1ccc(OC)c(/C=C/c2nnc(Nc3ccc(Cl)cc3)o2)c1`, the growth is 44.9% in the test on SN12C renal; 4.98% (active) with UO-31 renal; 39.1% with TK-10 renal; 32.6% with ACHN renal; 90.1% in the test with CCRF-CEM leukemia; 89.7% in the test on MOLT-4 leukemia. The growth in the test on SR leukemia was 78.9%.
Regarding `COc1cc(-c2cc(/C=C/C(=O)c3ccc(F)c(F)c3)[nH]n2)cc(OC)c1OC`, the growth in the test on SN12C renal is 39.2%; with UO-31 renal, 61.2%; in the test on ACHN renal, 36.8%; with CAKI-1 renal, 6.42% (active); with A498 renal, 60.9%; with CCRF-CEM leukemia, 33.3%. In addition, the values for the growth in the test on MOLT-4 leukemia and in the test on SR leukemia were 41% and 44.3%, respectively.
For `COc1cc(/C=C2\CCCC3=C2N=C2SC=NN2C3c2cc(OC)c(OC)c(OC)c2)cc(OC)c1OC` (stereo not drawn), the growth with SN12C renal was 7.13% (active); with UO-31 renal, 36%; in the test with TK-10 renal, 17.5%; in the test on CAKI-1 renal, 9.47% (active); in the test on A498 renal, 24.5%; with CCRF-CEM leukemia it was 2.74% (active). The growth was -2.28% (active) in the test with MOLT-4 leukemia and 7.88% (active) in the test with SR leukemia.
For `CCN(CC)CCCC(C)Nc1ccc2ccc(Cl)cc2n1` (stereo not drawn), the growth in the test with SN12C renal was 88.8%; in the test with UO-31 renal, 85.8%; in the test on TK-10 renal, 100%; with CAKI-1 renal, 104%; with A498 renal it was 92.3%; in the test on CCRF-CEM leukemia, 102%. The figures for the growth with MOLT-4 leukemia and with SR leukemia were 96.5% and 96.4%, respectively.
As to `CN(C)N=Nc1nn(C(=O)Nc2ccc(Cc3ccccc3)cc2)c2ccccc12`, the growth in the test with SN12C renal was 58.9%; in the test on UO-31 renal, 41.9%; with ACHN renal it was 34.3%; in the test with CAKI-1 renal it was 15.5%; in the test on A498 renal, 82.4%; in the test on CCRF-CEM leukemia, 64.8%. The growth with MOLT-4 leukemia is 64.1%; in the test on SR leukemia it was 59.8%.
Regarding `O=c1[nH]c(-c2ccc(Cl)cc2)nc2sc3c(c12)CCCC3`, the growth in the test with SN12C renal was 52.5%; in the test with UO-31 renal it was 78.8%; in the test with ACHN renal, 53.3%; in the test with CAKI-1 renal, 13.4%; in the test with A498 renal, 86.6%; in the test on CCRF-CEM leukemia, 12.3%. Moreover, the growth with MOLT-4 leukemia is 49.4%; in the test on SR leukemia it was 0.705% (active).
